Experimental findings from PubChem BioAssay AID463173 (ICCB-Longwood Screening Facility, Harvard Medical School, 2010) are described below.

Hit rate of the full screen: of about 52,000 compounds, about 4,300 (8.3%) were called active. This is one part of a sample in which actives are shown more often than they occur. Unmarked numbers belong to inactive results. Rule as the data show it: active = survival mostly below about 52% (no sharp cut-off); inactive = mostly above about 56%.

The subject of the assay is DeltatarO mutant. Briefly: growth inhibition of S. aureus wild type versus tarO mutant, primary screen, teichoic acid synthesis inhibitors, RN4220, OD600 (AID 463173). Conditions: OD600, 18 h, hits give low values, screened at 18.75 µg/mL (by protocol).
Take `CN(CCCNC(=O)Cn1ncc2c([nH]c3ccccc32)c1=O)Cc1ccccc1`: the survival was 100%.

For the molecule `CCC(Sc1ncnc2sc3c(c12)CCCC3)C(=O)OCC(C)C` (stereo not given), the survival is -6% (active).

On to `CC(C)(C)NC(=O)CSc1nnc(-c2cccs2)o1`, for which the survival is 102%.

`COc1ccccc1CNC(=O)c1c(O)nc2c(C)cccn2c1=O`: the survival is 69%.

As for `CCCN1CCN(CCCNC(=O)c2cc3c(s2)-c2c(C)cccc2OC3)CC1`, the survival was 127%.

For `Cc1ccc(C2=NNC(c3cccnc3)=Nc3ccc(F)cc32)o1`, the survival was 96%.

Take `O=C1CN(C(=O)c2c(F)cccc2Cl)C(c2ccc(F)cc2)c2cc(Br)ccc2N1` (stereo not given): the survival is 42% (active).

`Cc1ccccc1NC(=O)c1c(NC(=O)Cc2ccccc2)sc2c1CCC2`: the survival was 29% (active).

As for `Cc1coc2cc3oc(=O)c(CCC(=O)NCc4ccccc4Cl)c(C)c3cc12`, the survival is 66%.

As for `CCc1ccc(S(=O)(=O)NCCc2csc3nc(-c4ccccc4)nn23)s1`, the survival is 109%.

As for `CCN(c1ccccc1)S(=O)(=O)c1ccc(Cl)cc1`, the survival is 92%.

For `Cc1nnc(SCc2ccccc2)n1N`, the survival was 61% (active).

For `CCCCOc1ccc(C(=O)Nc2ccc3c(c2)CCCN3C(=O)c2cccs2)cc1`, the survival is 83%.

For `O=C(Cn1c(=O)c(C(F)(F)F)nc2ccccc21)Nc1cccc(Br)c1`, the survival was 99%.

Take `COc1cc(NC(=O)CSc2nc3nc(C)c(Cc4ccccc4)c(C)n3n2)cc(OC)c1`: the survival is 112%.

In the case of `Cc1ccccc1CNC(=O)CN1C(=O)C2CCCCN2c2ccc(C(=O)N3CCCC3)cc21` (stereo not given), the survival was 76%.

With `CCOc1ccc(-n2nc(CO)c(C(=O)NCC(c3ccccc3)c3ccccc3)n2)cc1`, the survival was 48%.

In the case of `Cc1cc(S(=O)(=O)N2CCCC2)ccc1-n1cnnn1`, the survival was 113%.

As for `Cc1ccc(C(=O)Nc2ccccc2)cc1S(=O)(=O)Nc1ccc(Br)cc1`, the survival is 6% (active).

As for `Cc1ccc(Cl)cc1NC(=O)CCc1c(C)nc2c3cccnc3nn2c1C`, the survival was 103%.

Consider `CN(C(=O)Nc1cn(C)c(=O)c2ccccc12)c1ccccc1`, for which the survival was -5% (active).

With `CC(C)(C)C(=O)CSc1nc2ccsc2c(=O)n1Cc1ccccc1F`, the survival was 126%.

On to `CC(C)CCNC(=O)Cn1c(-c2cccs2)cc2cc(F)ccc21`, for which the survival was 94%.

Take `CCOC(=O)C1CCN(S(=O)(=O)c2cc3c4c(c2)C(C)C(=O)N4CCC3)CC1` (stereo not given): the survival is 98%.

`CCn1cc(C(=O)N2CCN(c3ccc(C)cc3)C(C)C2)c(=O)c2cc(S(=O)(=O)N3CCCC3)ccc21` (stereo not given): the survival was 87%.

Take `N#CSc1ccc2nc(N)sc2c1`: the survival was 66%.

For the molecule `CC(C)Oc1ccc(CNS(=O)(=O)c2csc(C(N)=O)c2)cc1`, the survival is 101%.

As for `CCc1ccc(C2CC(=O)c3c([nH]c(C(=O)OCC4CCCCC4)c3C)C2)cc1` (stereo not given), the survival was 89%.

For the molecule `CN(C)c1ccc(NC(=O)Cn2c(SCc3ccc(F)cc3)nc3ccncc32)cc1`, the survival was 72%.

For the molecule `CCC(C)C(NC(=O)c1cc(C)oc1C)C(=O)O` (stereo not given), the survival is 95%.

Take `COc1cccc(C(=O)Nc2ccc3nc(N4CCC(C)CC4)cc(C)c3c2)c1`: the survival was 47%.

Regarding `COc1ccc2oc(=O)cc(CN3CCN(C(=O)c4ccccc4Br)CC3)c2c1`, the survival is 44% (active).

For the molecule `Cc1ccccc1C(=O)Nc1sc2c(c1C(=O)O)CCC(C(C)(C)C)C2` (stereo not given), the survival is -2% (active).

With `COc1ccc(-n2ncc3c(NCCCOC(C)C)ncnc32)cc1`, the survival was 0% (active).

On to `O=C(NCCc1ccc(Cl)cc1)c1c2c(nc3ccccc13)C(=O)N(C1CCCCC1)C2`, for which the survival was 92%.

Regarding `Cc1cccc(CCn2c(=O)c3ccccc3n(CC(=O)Nc3ccccc3F)c2=O)c1`, the survival is 76%.

On to `COCCNc1oc(-c2ccc(COc3ccc(OC)cc3)o2)nc1C#N`, for which the survival is 79%.

Take `CCOC(=O)c1ccc(N2C(=O)c3[nH]nc(-c4ccccc4)c3C2c2ccc(C(C)C)cc2)cc1` (stereo not given): the survival was 105%.

For the molecule `Cc1ccc(Nc2c(-c3ccc(N(C)C)cc3)nc3ccccn23)cc1`, the survival was 131%.

Regarding `Cc1cccc(OCCn2c(-c3ccc(Cl)cc3)nc3ccccc3c2=O)c1`, the survival was 105%.

As to `CCc1ccc(-n2c(=O)c3c(C)c(C(=O)N(C)C)sc3n(CC(=O)Nc3cc(Cl)ccc3C)c2=O)cc1`, the survival was 131%.

With `O=C(Nc1ccc2nn(-c3ccccc3)nc2c1)c1ccc(-c2cccc(Cl)c2)o1`, the survival was 105%.

As to `Cc1ccc2oc(C(=O)Nc3ccc(S(=O)(=O)Nc4ncccn4)cc3)cc(=O)c2c1`, the survival is 70%.

Take `COc1ccc(C2=C(Nc3ccc(Br)c(C)c3)c3ccccc3C2=O)cc1`: the survival was 0% (active).

On to `COc1ccc(Cn2ccc3nc(C)c(C(=O)N4CCN(c5ccccc5)CC4)cc3c2=O)cc1`, for which the survival is 85%.

`Cc1c(NC(=O)c2cc(-c3cccc(O)c3)on2)c(=O)n(-c2ccccc2)n1C`: the survival is 56%.

For the molecule `CC1CCCN(c2nc3nonc3nc2Nc2cccc(Cl)c2)C1` (stereo not given), the survival is 0% (active).

As for `CCN(CC)CC(=O)Nc1ccc(-c2ccc(NC(=O)CN(CC)CC)cc2)cc1`, the survival is 113%.

Turning to `COc1cccc(NC(=O)CCc2nc(-c3cc(OC)c(OC)c(OC)c3)no2)c1`, the survival was 73%.

`O=C(NCc1ccc2c(c1)CCN2C(=O)c1ccc(F)cc1)c1c(F)cccc1F`: the survival was 85%.

`CCN(CCCNC(=O)c1cc2c(Cl)nc3ccccc3c2s1)Cc1ccccc1`: the survival is 94%.

In the case of `COc1ccccc1CNC(=O)C(C)n1c(=O)cc(C(F)(F)F)c2c(C)nn(C)c21` (stereo not given), the survival was 94%.

Take `COc1ccc(OCC2c3cc(OC)c(OC)cc3CCN2C(=O)c2ccc(F)cc2)cc1` (stereo not given): the survival is 94%.

Consider `COc1ccc(OCc2nc3ccccc3n2Cc2ccccc2Cl)cc1`, for which the survival was 39% (active).

For the molecule `CC(C)Cn1c(SCC(N)=O)nc2ccccc2c1=O`, the survival is 97%.

Consider `CCOc1cccc(C(=O)Nc2ccc3oc(-c4ccc(C(C)(C)C)cc4)nc3c2)c1`, for which the survival was 46% (active).

Take `CC(C)(C)C1CCc2c(sc(NC(=O)Cn3nnc(-c4ccccc4F)n3)c2C#N)C1` (stereo not given): the survival was 66%.

Consider `CCOC(=O)c1ccc(NC(=O)CCc2c(C)nc3cc(-c4ccc(OC)cc4OC)nn3c2C)cc1`, for which the survival is 62%.

Turning to `CCOc1ccc(S(=O)(=O)N(CC(=O)NCCc2ccc(OC)cc2)c2ccccc2)cc1`, the survival was 92%.

For `Cc1ccc2nc(Nc3ccc(C)c(F)c3)c3nncn3c2c1`, the survival is 38% (active).

As for `COc1ccc(CNC(=O)c2cc3c(=O)n(C)c4ccccc4c3n2C)cc1`, the survival is 89%.

For `Cc1cc(C)cc(NC(=O)c2cc(S(=O)(=O)N3CCCC3)ccc2F)c1`, the survival was 92%.

For the molecule `Cc1c(NC(=O)Nc2ccc(Cl)c(C(F)(F)F)c2)c(=O)n(-c2ccccc2)n1C`, the survival was 124%.

Consider `COc1ccccc1N1CCN(C(=O)COc2ccccc2C#N)CC1`, for which the survival is 81%.

For the molecule `Cc1oc2ncnc(N3CCCCC3)c2c1C(=O)N1CCN(c2cccc(C(F)(F)F)c2)CC1`, the survival is 66%.

For the molecule `C#CCn1c(C2CC(=O)N(c3ccc(OC)cc3)C2)nc2ccccc21` (stereo not given), the survival is 78%.

Turning to `CCc1ccc(CN(C(=O)Nc2cccc(Cl)c2)c2ccccn2)cc1`, the survival is 94%.

In the case of `Cc1ccc(C)c(NC(=O)Cn2cc(C(=O)c3ccco3)c3ccccc32)c1`, the survival was 64%.

As for `Cc1ccc(S(=O)(=O)Nc2cc3c(cc2NCc2ccccc2)n(C)c(=O)n3C)cc1`, the survival is 73%.

Consider `O=C(Cn1cnc(S(=O)(=O)N2CCCC2)c1)Nc1cccc(F)c1`, for which the survival is 91%.

With `Cc1cc(C)cc(NC(=O)CSc2nncn3c2cc2occc23)c1`, the survival was 46% (active).

Turning to `COc1ccc(NCc2cccn2-c2nnc(N3CCCCCC3)s2)cc1`, the survival was 71%.

With `CC(C(=O)N1CCCC1)N1CCN(c2ccc(F)cc2)CC1` (stereo not given), the survival was 87%.

For `Cc1cc(F)ccc1NC(=O)Cn1cc(S(=O)(=O)NC(C)C)c(S(=O)(=O)NC(C)C)c1`, the survival was 90%.

Take `COC(=O)c1ccc(Cn2nnc3sc4c(c3c2=O)CCC(C)C4)cc1` (stereo not given): the survival is 79%.

For `COc1cccc2[nH]c(C(=O)NCc3ccc4c(c3)CCN4C(=O)c3ccc(F)cc3)cc12`, the survival was 84%.

Take `Cc1ccc(C(=O)Nc2ccc3oc(-c4cccnc4)nc3c2)cc1`: the survival was 83%.

As to `CCc1cccc(CC)c1NC1=NS(=O)(=O)c2ccccc21`, the survival is 70%.

Consider `COc1ccc(Cn2ccnc2SCC(=O)Nc2nc3ccccc3s2)cc1`, for which the survival was 84%.

Take `CCN(c1ccc(C)cc1)S(=O)(=O)c1nnc(NC(=O)C2CCCCC2)s1`: the survival was 109%.

Regarding `N#C/C(=C\c1ccc(Cl)cc1)c1nc2ccccc2[nH]1`, the survival is 57%.

Regarding `Cc1nc(SCC(=O)Nc2ccc(C)c(Cl)c2)cc(-c2ccccc2)n1`, the survival was 46%.

Regarding `CC(C)Oc1ccc(CNC(=O)c2ccc3c(c2)N(C)C(=O)C2CCCCN32)cc1` (stereo not given), the survival was 37% (active).

`COc1ccc(NS(=O)(=O)c2cnc(N)nc2)cc1Cl`: the survival is 67%.

On to `CCN1CCN(C(=O)Cn2ncc3c4ccccc4n(Cc4ccccc4F)c3c2=O)CC1`, for which the survival was 95%.

Take `CCCOC(=O)CSc1ncnc2sc3c(c12)CCC(C)C3` (stereo not given): the survival is 7% (active).

Regarding `Cc1ccc(C)c(NC(=O)Cn2c(=O)n(Cc3ccco3)c(=O)c3ccc(C(=O)NC4CCCC4)cc32)c1`, the survival was 95%.

As for `O=C(CSc1ccc(-c2ccccn2)nn1)Nc1ccc(F)c(F)c1`, the survival is 27% (active).

For `Cc1cc(Nc2cccc(C(F)(F)F)c2)nc2ccc(NC(=O)c3cccc(Cl)c3)cc12`, the survival is 92%.

`CC(=O)N1CCc2cc(S(=O)(=O)NC(CC(C)C)C(=O)NCCc3ccccc3)ccc21` (stereo not given): the survival is 78%.

For the molecule `CCN(CC)C(=O)Cn1cc(SCC(=O)Nc2ccccc2C)c2ccccc21`, the survival is 74%.

Consider `O=C(O)CN1C(=O)/C(=c2\sc3nc4ccccc4n3c2=O)c2ccccc21`, for which the survival is 81%.

As to `CSc1nc(Nc2ccc(C)cc2C)cc(-c2ccccc2)n1`, the survival was 51%.

On to `CCc1ccc(NC(=O)CN2C(=O)CCSc3ccccc32)cc1`, for which the survival is 86%.

With `O=C(Nc1ccccc1)C1CCN(C(=O)c2cccs2)CC1`, the survival was 67% (active).
